# Measured values: PubChem BioAssay AID1159580 (chemical genetic matrix, 2015)
# The campaign covered roughly 5,500 compounds. About 2,000 (36%) were called active. Not shown: some 18% with an inconclusive outcome. Some of the results follow. A number with no mark means an inactive call. Cut-off read from the data, not from the text of the source: active = normalized growth mostly below about 0.91 (no sharp cut-off); inconclusive = no clear call, values can overlap the other calls; inactive = mostly above about 0.92.
# Test: chemical genetic growth profiling, strain panel (AID 1159580);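 note: tested at 20 µM; growth read once vehicle control cultures reached saturation at 30 °C; 1 = growth at the plate median or of vehicle wells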
# Conditions: growth OD
compound,measurement,setting,value
S=C=NCc1ccccc1,normalized growth,"S. cerevisiae deletion strains, locus YJR075W, strain HOC1, stronger effect = lower value",0.0711 (active)
same,normalized growth,"S. cerevisiae deletion strains, locus YKL009W, strain mrt4, stronger effect = lower value",0.0801 (active)
same,normalized growth,"S. cerevisiae deletion strains, locus YKL068W, stronger effect = lower value",0.107 (active)
same,normalized growth,"S. cerevisiae deletion strains, locus YKL085W, strain MDH1 (second series), stronger effect = lower value",0.0485 (active)
same,normalized growth,"S. cerevisiae deletion strains, locus YKL085W, strain MDH1, stronger effect = lower value",0.0485 (active)
same,normalized growth,"S. cerevisiae deletion strains, locus YKL160W, strain elf1, stronger effect = lower value",0.0853 (active)
same,normalized growth,"S. cerevisiae deletion strains, locus YKL190W, strain CNB1, stronger effect = lower value",0.0505 (active)
same,normalized growth,"S. cerevisiae deletion strains, locus YKR001C, strain vps1, stronger effect = lower value",0.0646 (active)
same,normalized growth,"S. cerevisiae deletion strains, locus YKR026C, strain gcn3, stronger effect = lower value",0.0866 (active)
same,normalized growth,"S. cerevisiae deletion strains, locus YKR091W, strain srl3, stronger effect = lower value",0.0761 (active)
same,normalized growth,"S. cerevisiae deletion strains, locus YLL001W, strain dnm1, stronger effect = lower value",0.133 (active)
same,normalized growth,"S. cerevisiae deletion strains, locus YLL026W, stronger effect = lower value",0.0653 (active)
same,normalized growth,"S. cerevisiae deletion strains, locus YLL041C, strain sdh2, stronger effect = lower value",0.0963 (active)
same,normalized growth,"S. cerevisiae deletion strains, locus YLR027C, strain aat2, stronger effect = lower value",0.0701 (active)
same,normalized growth,"S. cerevisiae deletion strains, locus YLR039C, strain RIC1, stronger effect = lower value",0.095 (active)
same,normalized growth,"S. cerevisiae deletion strains, locus YLR058C, strain SHM2, stronger effect = lower value",0.0484 (active)
same,normalized growth,"S. cerevisiae deletion strains, locus YLR102C, strain apc9, stronger effect = lower value",0.0598 (active)
same,normalized growth,"S. cerevisiae deletion strains, locus YLR113W, strain HOG1, stronger effect = lower value",0.303 (active)
same,normalized growth,"S. cerevisiae deletion strains, locus YLR221C, strain rsa3, stronger effect = lower value",0.0763 (active)
same,normalized growth,"S. cerevisiae deletion strains, locus YLR258W, strain gsy2, stronger effect = lower value",0.0685 (active)
same,normalized growth,"S. cerevisiae deletion strains, locus YLR262C, strain YPT6 (second series), stronger effect = lower value",0.338 (active)
same,normalized growth,"S. cerevisiae deletion strains, locus YLR262C, strain YPT6, stronger effect = lower value",0.107 (active)
same,normalized growth,"S. cerevisiae deletion strains, locus YLR268W, strain sec22, stronger effect = lower value",0.0685 (active)
same,normalized growth,"S. cerevisiae deletion strains, locus YLR320W, strain mms22, stronger effect = lower value",0.126 (active)
same,normalized growth,"S. cerevisiae deletion strains, locus YLR330W, strain CHS5, stronger effect = lower value",0.0521 (active)
same,normalized growth,"S. cerevisiae deletion strains, locus YLR342W, strain FKS1 (second series), stronger effect = lower value",0.0771 (active)
same,normalized growth,"S. cerevisiae deletion strains, locus YLR342W, strain FKS1, stronger effect = lower value",0.129 (active)
same,normalized growth,"S. cerevisiae deletion strains, locus YLR357W, strain rsc2, stronger effect = lower value",0.208 (active)
same,normalized growth,"S. cerevisiae deletion strains, locus YLR370C, strain arc18, stronger effect = lower value",0.2 (active)
same,normalized growth,"S. cerevisiae deletion strains, locus YLR371W, strain rom2, stronger effect = lower value",0.0645 (active)
same,normalized growth,"S. cerevisiae deletion strains, locus YLR384C, strain iki3, stronger effect = lower value",0.101 (active)
same,normalized growth,"S. cerevisiae deletion strains, locus YLR418C, strain cdc73, stronger effect = lower value",0.105 (active)
same,normalized growth,"S. cerevisiae deletion strains, locus YML016C, strain PPZ1, stronger effect = lower value",0.0508 (active)
same,normalized growth,"S. cerevisiae deletion strains, locus YML032C, strain rad52, stronger effect = lower value",0.068 (active)
same,normalized growth,"S. cerevisiae deletion strains, locus YML120C, strain ndi1, stronger effect = lower value",0.0743 (active)
same,normalized growth,"S. cerevisiae deletion strains, locus YML124C, strain tub3, stronger effect = lower value",0.0581 (active)
same,normalized growth,"S. cerevisiae deletion strains, locus YMR058W, strain fet3, stronger effect = lower value",0.102 (active)
same,normalized growth,"S. cerevisiae deletion strains, locus YMR078C, strain ctf18, stronger effect = lower value",0.0763 (active)
same,normalized growth,"S. cerevisiae deletion strains, locus YMR125W, strain sto1, stronger effect = lower value",0.118 (active)
same,normalized growth,"S. cerevisiae deletion strains, locus YMR129W, stronger effect = lower value",0.115 (active)
same,normalized growth,"S. cerevisiae deletion strains, locus YMR205C, strain PFK2, stronger effect = lower value",0.175 (active)
same,normalized growth,"S. cerevisiae deletion strains, locus YMR223W, strain ubp8, stronger effect = lower value",0.0652 (active)
same,normalized growth,"S. cerevisiae deletion strains, locus YMR231W, strain pep5, stronger effect = lower value",0.159 (active)
same,normalized growth,"S. cerevisiae deletion strains, locus YMR263W, strain SAP30, stronger effect = lower value",0.0638 (active)
same,normalized growth,"S. cerevisiae deletion strains, locus YMR307W, strain GAS1, stronger effect = lower value",0.128 (active)
same,normalized growth,"S. cerevisiae deletion strains, locus YNL067W, strain RPL9B, stronger effect = lower value",0.0559 (active)
same,normalized growth,"S. cerevisiae deletion strains, locus YNL071W, strain lat1, stronger effect = lower value",0.0773 (active)
same,normalized growth,"S. cerevisiae deletion strains, locus YNL128W, strain TEP1, stronger effect = lower value",0.061 (active)
same,normalized growth,"S. cerevisiae deletion strains, locus YNL153C, strain GIM3, stronger effect = lower value",0.0485 (active)
same,normalized growth,"S. cerevisiae deletion strains, locus YNL183C, strain NPR1, stronger effect = lower value",0.784 (active)
same,normalized growth,"S. cerevisiae deletion strains, locus YNL209W, strain ssb2, stronger effect = lower value",0.172 (active)
same,normalized growth,"S. cerevisiae deletion strains, locus YNL233W, strain BNI4, stronger effect = lower value",0.054 (active)
same,normalized growth,"S. cerevisiae deletion strains, locus YNL248C, strain rpa49, stronger effect = lower value",0.0817 (active)
same,normalized growth,"S. cerevisiae deletion strains, locus YNL250W, strain rad50, stronger effect = lower value",0.0774 (active)
same,normalized growth,"S. cerevisiae deletion strains, locus YNL271C, strain bni1, stronger effect = lower value",0.0636 (active)
same,normalized growth,"S. cerevisiae deletion strains, locus YNL298W, strain CLA4, stronger effect = lower value",0.0658 (active)
same,normalized growth,"S. cerevisiae deletion strains, locus YNL307C, strain MCK1, stronger effect = lower value",0.109 (active)
same,normalized growth,"S. cerevisiae deletion strains, locus YNL322C, strain KRE1 (second series), stronger effect = lower value",0.0969 (active)
same,normalized growth,"S. cerevisiae deletion strains, locus YNL322C, strain KRE1, stronger effect = lower value",0.0496 (active)
same,normalized growth,"S. cerevisiae deletion strains, locus YNR049C, strain mso1, stronger effect = lower value",0.0995 (active)
same,normalized growth,"S. cerevisiae deletion strains, locus YNR052C, strain pop2, stronger effect = lower value",0.0721 (active)
same,normalized growth,"S. cerevisiae deletion strains, locus YOL006C, strain TOP1, stronger effect = lower value",0.101 (active)
same,normalized growth,"S. cerevisiae deletion strains, locus YOL012C, strain htz1",0.273
same,normalized growth,"S. cerevisiae deletion strains, locus YOL147C, strain pex11, stronger effect = lower value",0.0554 (active)
same,normalized growth,"S. cerevisiae deletion strains, locus YOR001W, strain rrp6, stronger effect = lower value",0.0775 (active)
same,normalized growth,"S. cerevisiae deletion strains, locus YOR061W, strain CKA2, stronger effect = lower value",0.0465 (active)
same,normalized growth,"S. cerevisiae deletion strains, locus YOR069W, strain VPS5, stronger effect = lower value",0.048 (active)
same,normalized growth,"S. cerevisiae deletion strains, locus YOR070C, strain gyp1, stronger effect = lower value",0.106 (active)
same,normalized growth,"S. cerevisiae deletion strains, locus YOR080W, strain dia2, stronger effect = lower value",0.169 (active)
same,normalized growth,"S. cerevisiae deletion strains, locus YOR083W, strain WHI5, stronger effect = lower value",0.0989 (active)
same,normalized growth,"S. cerevisiae deletion strains, locus YOR106W, strain vam3, stronger effect = lower value",0.115 (active)
same,normalized growth,"S. cerevisiae deletion strains, locus YOR136W, strain idh2, stronger effect = lower value",0.0696 (active)
same,normalized growth,"S. cerevisiae deletion strains, locus YOR144C, strain elg1, stronger effect = lower value",0.0548 (active)
same,normalized growth,"S. cerevisiae deletion strains, locus YOR184W, strain ser1, stronger effect = lower value",0.0749 (active)
same,normalized growth,"S. cerevisiae deletion strains, locus YOR231W, strain MKK1, stronger effect = lower value",0.183 (active)
same,normalized growth,"S. cerevisiae deletion strains, locus YOR265W, strain rbl2, stronger effect = lower value",0.081 (active)
same,normalized growth,"S. cerevisiae deletion strains, locus YOR270C, strain vph1, stronger effect = lower value",0.135 (active)
same,normalized growth,"S. cerevisiae deletion strains, locus YOR290C, strain snf2, stronger effect = lower value",0.0951 (active)
same,normalized growth,"S. cerevisiae deletion strains, locus YOR316C, strain cot1, stronger effect = lower value",0.0582 (active)
same,normalized growth,"S. cerevisiae deletion strains, locus YPL051W, strain arl3, stronger effect = lower value",0.0938 (active)
same,normalized growth,"S. cerevisiae deletion strains, locus YPL055C, strain LGE1, stronger effect = lower value",0.0848 (active)
same,normalized growth,"S. cerevisiae deletion strains, locus YPL078C, strain atp4, stronger effect = lower value",0.0881 (active)
same,normalized growth,"S. cerevisiae deletion strains, locus YPL106C, strain sse1, stronger effect = lower value",0.222 (active)
same,normalized growth,"S. cerevisiae deletion strains, locus YPL240C, strain hsp82, stronger effect = lower value",0.0863 (active)
same,normalized growth,"S. cerevisiae deletion strains, locus YPL241C, strain CIN2, stronger effect = lower value",0.0506 (active)
same,normalized growth,"S. cerevisiae deletion strains, locus YPL256C, strain CLN2, stronger effect = lower value",0.219 (active)
same,normalized growth,"S. cerevisiae deletion strains, locus YPR119W, strain clb2, stronger effect = lower value",0.0611 (active)
same,normalized growth,"S. cerevisiae deletion strains, locus YPR141C, strain kar3, stronger effect = lower value",0.0705 (active)
same,normalized growth,"S. cerevisiae deletion strains, locus YPR163C, strain tif3, stronger effect = lower value",0.07 (active)
same,normalized growth,"S. cerevisiae deletion strains, locus YPR167C, strain met16, stronger effect = lower value",0.0606 (active)
same,normalized growth,"S. cerevisiae deletion strains, strain wtn01, stronger effect = lower value",0.0609 (active)
same,normalized growth,"S. cerevisiae strains, strain wild type, stronger effect = lower value",0.0473 (active)
